Screening results as filed in PubChem.
NALP1 inh – NALP1 inflammasome inhibitors in reconstituted yeast, colorimetric, S. cerevisiae, triplicate retest. S. cerevisiae NALP1/ASC/caspase-1 growth, X-gal OD620, 72 h. inhibition, % at 10 µM. 0.61% of 280,000 active. AID 2071, 2009; in the data active = inhibition mostly above about 24%, no sharp cut-off; inactive = mostly below about 32%
A1 inh – caspase 3/7 activation in MEF A1-2A-BIM cells, primary screen, A1 inhibitor project, cell-based, luminescence, HTS | caspase activation, % (no concentration beside the values) | AID 2462, 2010 | Caspase-Glo 3/7 luminescence, 3 h; percent of clofoctol response, vehicle zero | 0.066% of 330,000 active;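 active = over half of replicate activation scores above 10%, or exactly half above 10 with the replicate mean above 10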
NALP3 yeast inh – NALP3 inflammasome inhibitors in reconstituted yeast, primary screen, luminescence, uHTS; Yeast reconstituted NLRP3/ASC/caspase-1, beta-gal luminescence, 24 h; inhibition, % at 10 µM; 0.39% of 330,000 active; AID 2825, 2010;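 active = inhibition of 50% or more; inactive = inhibition below 50%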
CHT allo act – CHT positive allosteric modulators, primary screen, cell-based, membrane potential dye, choline EC20; High affinity choline transporter 1 (Homo sapiens), Q9GZV3; CHT-expressing cells; stronger effect = higher value; LV-AA mutant CHT in HEK293 cells; B-score at 10 µM; 0.49% of 310,000 active; AID 488977, 2010;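 active = initial fluorescence not abnormally high and integrated response B-score, plate-corrected, over 3 SD above library mean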
Target sequence (Q9GZV3 whole entry, looked up): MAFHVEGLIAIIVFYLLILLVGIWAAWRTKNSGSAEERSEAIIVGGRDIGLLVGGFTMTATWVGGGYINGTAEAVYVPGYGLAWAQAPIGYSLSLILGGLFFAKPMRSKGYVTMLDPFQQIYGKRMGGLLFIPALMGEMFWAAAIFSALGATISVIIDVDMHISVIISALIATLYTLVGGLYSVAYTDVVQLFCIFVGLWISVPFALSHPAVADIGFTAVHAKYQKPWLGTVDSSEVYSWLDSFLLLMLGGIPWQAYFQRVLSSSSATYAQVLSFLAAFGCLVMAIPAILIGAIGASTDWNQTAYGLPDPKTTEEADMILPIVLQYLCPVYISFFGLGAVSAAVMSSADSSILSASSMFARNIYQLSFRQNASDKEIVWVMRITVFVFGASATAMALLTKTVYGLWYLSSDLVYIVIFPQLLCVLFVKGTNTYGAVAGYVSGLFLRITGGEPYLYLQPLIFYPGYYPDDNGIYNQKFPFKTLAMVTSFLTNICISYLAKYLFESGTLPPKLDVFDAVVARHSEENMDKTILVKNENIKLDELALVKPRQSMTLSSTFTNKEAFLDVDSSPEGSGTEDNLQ
SUMO Mot1 rescue – yeast Mot1-301 growth rescue at high temperature, primary screen, SUMOylation pathway inhibitor project, S. cerevisiae, ATP luminescence, 38.5C; S. cerevisiae Mot1-301 growth rescue; percent above DMSO median, 100 means doubled; growth rescue, % at 18.8 µM; 1% of 320,000 active; AID 2716, 2010;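 active = every valid replicate shows activation above 250% relative to neutral control wells; inactive = the rest, any valid replicate at or below 250%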
CHT inh – inhibitors of human choline transporter CHT; CHT-expressing cells, membrane potential dye, choline response; stronger effect = lower value; AID 488975, 2010; B-score at 10 µM; High affinity choline transporter 1 (Homo sapiens), Q9GZV3; 0.86% of 310,000 active;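 active = B-score over 3 SD under the library average, and starting fluorescence ratio not unusually high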;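 note: choline stimulus applied at its EC90 after an EC20 pre-addition; B-score computed on integrated fluorescence ratio after choline addition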
Hits are given with their value; 0 = inactive; - = no result given. Hits are enriched below; roughly 3% of the tested compounds scored in any of these assays.

SMILES | NALP1 inh | A1 inh | NALP3 yeast inh | CHT allo act | SUMO Mot1 rescue | CHT inh
Cc1cccc(C(=O)NNC(=O)C2CC2)c1 | 31 | 0 | 0 | 0 | 0 | 0
CCOC(=O)c1ccc(NC(=O)c2nn(CC)cc2Br)cc1 | 0 | 0 | 0 | 0 | 349 | 0
Fc1cccc(CSc2nc3ncccc3[nH]2)c1 | 0 | 0 | 0 | 0 | 0 | 0
CC(C)NC(=S)NC(=O)/C=C/c1ccc(F)cc1 | 0 | 0 | 0 | 0 | 0 | 0
N#Cc1ccsc1NC(=O)C1CCN(C(=O)c2ccc(Cl)cc2)CC1 | - | 0 | 0 | 0 | 0 | 0
CC(C)NC(=S)Nc1c(N)[nH]c(=O)[nH]c1=O | 0 | 0 | 0 | 0 | 343 | 0
CC1CCC2C(=O)N(c3ccc(C(=O)Oc4cccc5cccnc45)cc3)C(=O)C2C1 (centres undefined) | 71 | 0 | 0 | 0 | 0 | 0
COc1ccccc1N1CCN(C(=O)C2CCCN(c3ncnc4c3nc3n4CCCCC3)C2)CC1 (centres undefined) | 0 | 0 | 0 | 0 | 0 | 0
CC(C)S(=O)(=O)C1=NSC2=NC(=O)/C(=C\c3ccc(OC(=O)c4ccco4)cc3)C(=N)N21 | 0 | 0 | 0 | 0 | 0 | -8.2
O=C(OCc1cccc(F)c1)c1ccc2c(=O)n3c(nc2c1)CCC3 | 35 | 0 | 0 | 0 | 0 | 0
CCOC(=O)c1oc2ccc(CNC3CCCCC3)c(Cl)c2c1C | 0 | 0 | 0 | 0 | 0 | 0
CCN(CC)S(=O)(=O)c1ccc(N2CCN(CCOc3ccc(OC)cc3)CC2)nc1 | 0 | 0 | 0 | 0 | 0 | 0
CN1CCN(c2ccc(CNS(=O)(=O)Cc3ccc(Cl)cc3)cc2)CC1 | 21 | 0 | 0 | 0 | 0 | 0
NC(=O)CSc1nnc(-c2cccs2)n1Cc1ccco1 | 0 | 0 | 0 | 0 | 0 | 0
CCOC(=O)c1c(NC(=O)c2nn(CC)cc2Br)sc2c1CCCCC2 | 0 | 0 | 0 | 0 | 858 | 0
Cn1nc(C(=O)Nc2cccc(S(N)(=O)=O)c2)c2ccccc2c1=O | 40 | 0 | 0 | 0 | 0 | 0
O=C(O)c1ccccc1NC(=O)C1CCN(S(=O)(=O)c2cccc3nsnc23)CC1 | 0 | 0 | 0 | 0 | 0 | 0
Cc1[nH]n(-c2ccc(Br)cc2)c(=O)c1/C=N/NC(=O)c1ccccc1 | 0 | 0 | 0 | 0 | 0 | -5.4
Cc1ccc(S(=O)(=O)c2nc(-c3ccccc3)oc2N2CCC(C(N)=O)CC2)cc1 | 33.9 | 0 | 0 | 0 | 0 | 0
COC(=O)CCC(=O)N1CCC(CCC(=O)NCc2ccc(F)cc2)CC1 | 0 | 0 | 0 | 0 | 0 | 0
CN1CCN(CCCNC(=O)c2cn(C3CCCCC3)c(=O)c3c2c2ccccc2n3C)CC1 | 0 | 0 | 0 | 0 | - | -5
CC1CCN(CCOc2ccc(OCc3ccccc3)cc2)CC1 | 49 | 0 | 0 | 0 | 0 | 0
COc1ccc(Br)cc1S(=O)(=O)NCCc1cccs1 | - | 0 | 0 | - | 0 | -
CSc1nc(SCC(N)=O)c2c3c(sc2n1)CN(C)CC3 | 0 | 0 | 0 | 6.3 | 0 | 0
CCCOc1ccc(N2C(=O)CC(S/C(N)=N/N=C(\C)c3cccs3)C2=O)cc1 (centres undefined) | 0 | 0 | 0 | 0 | 0 | 0
SMILES | NALP1 inh | A1 inh | NALP3 yeast inh | CHT allo act | SUMO Mot1 rescue | CHT inh
Cc1c(C)c2cc(Cl)c(OCC(=O)NCCCn3ccnc3)cc2oc1=O | 0 | 0 | 0 | 0 | 0 | 0
O=C(O)c1cc(-c2ccc(/C=N/Nc3ccc(Cl)cc3)o2)ccc1Cl | 0 | 0 | 0 | 0 | 304 | 0
CCN1/C(=C/C=C/C=C/c2sc3ccccc3[n+]2CC)Sc2ccccc21 | 133 | 0 | 0 | 0 | 0 | 0
Cc1cccc(Nc2ncnc(N)n2)c1 | 0 | 0 | 0 | 0 | 541 | 0
N#Cc1ccccc1OCc1cccc(S(=O)(=O)N2CCOCC2)c1 | - | - | 0 | - | - | -
CCOc1ccc(CNS(=O)(=O)c2cc(-c3cc(C)no3)ccc2OC)cc1OC | 0 | 0 | 0 | 0 | 0 | 0
CCc1ccc(C2NC(C(=O)O)CS2)cc1 (centres undefined) | 50 | - | - | - | - | -
O=C(NC1CCN(Cc2ccccc2)CC1)C1CCN(S(=O)(=O)c2cccc([N+](=O)[O-])c2)CC1 | 0 | 0 | 0 | 0 | 0 | 0
Clc1ccc(NCc2ccsc2)cc1 | 0 | 0 | 0 | 0 | 408 | 0
COc1ccc(NC(=O)CSc2nnc(Cn3cnc([N+](=O)[O-])n3)n2C)cc1 | 0 | 0 | 0 | 0 | 344 | 0
COc1ccccc1NC(=O)Cn1c(C)nc2c(sc(=S)n2Cc2ccco2)c1=O | 0 | 0 | 0 | 0 | 0 | 0
c1ccc(N2CCN(c3nc(-c4cccs4)nc4ccccc34)CC2)cc1 | 0 | 0 | 0 | 0 | 825 | 0
Cc1ccc(C)c(NC(=O)C[n+]2ccccc2)c1 | 0 | 0 | 0 | 0 | 0 | 0
O=C(CCN1C(=O)c2ccccc2C1=O)NCc1ccc(Cl)cc1 | 0 | 0 | 0 | 0 | 0 | 0
Cc1ccc(NC(=S)NCc2cccs2)cc1 | 0 | 0 | 0 | 0 | 0 | 0
COc1ccc(-n2c(C)cc(C(=O)CCl)c2C)cc1 | 42 | 0 | 0 | 0 | 0 | 0
COc1ccc(Cc2nnc(NC(=O)c3ccccc3Cl)s2)cc1OC | 0 | 0 | 0 | 0 | 0 | 0
NC(CCCCc1ccccc1)c1cccc2ccccc12 (centres undefined) | - | 0 | 0 | 11 | 0 | 0
COCCCC1CCN(Cc2cn[nH]c2-c2cc(OC)c(OC)c(OC)c2)CC1 | 26 | 0 | 0 | 0 | 0 | 0
COc1ccc(C2/C(=C(/O)c3ccc(Br)cc3)C(=O)C(=O)N2C)cc1 (centres undefined) | 0 | 0 | 0 | 0 | 0 | 0
CC(C)CCn1c(O)c(N=NC(=O)c2ccco2)c2ccccc21 | 0 | 0 | 0 | 0 | 553 | 0
C/C(=N\Nc1ccccc1)c1c(O)cc(C)oc1=O | 0 | 0 | 0 | 0 | 324 | 0
COc1ccc(C2(CNC(=O)c3ccc(N)cc3)CCCC2)cc1 | 42 | 0 | 0 | 0 | 0 | 0
c1ccc2c(c1)nc(N1CCCCC1)c1ccccc12 | 39 | 0 | 0 | 0 | 0 | 0
CCOC(=O)N1CCN(C(=O)c2c(Cl)cnn2C)CC1 | 0 | 0 | 0 | 0 | 0 | 0
CN1CCCCCC1C(=O)N1CCC(N2CCC(C(=O)N3CCOCC3)CC2)CC1 (centres undefined) | 0 | 0 | 0 | 0 | 270.4 | 0
